Source: PubChem BioAssay AID1626 (SRMLSC, 2009)
Screen size: about 220,000 compounds; about 2,000 (0.91%) were called active. Inconclusive results (about 2%) are left out. A selection follows. Measured potencies and affinities stand elsewhere. Values without a mark were called inactive. Cut-off read from the data, not from the text of the source: inconclusive = inhibition above about 80% without an active follow-up result; inactive = below that; test concentration not stated here.

Assay: M. tuberculosis H37Rv growth inhibitors, H37Rv strain (AID 1626);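 note: bacteria incubated seven days before Alamar blue readout; 0% = bacteria only wells and 100% = bacteria with antibiotic wells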
Conditions: stronger effect = higher value, concentration not given here

First: Cn1cnc2c1c(=O)n(Cc1ccccc1)c(=O)n2C
Second: Cn1c(-c2ccc3c(c2)OCO3)cnc1NCc1ccccc1
The inhibition of the first is lower: -6.11% for the first, -5.95% for the second.

Going from `c1ccc(-c2cc3c(N4CCCC4)ncnc3s2)cc1` to `CN1CCN(c2ncnc3sc(-c4ccccc4)cc23)CC1`, the inhibition falls from 2.65% to 0.51%.

Going from `c1ccc(-c2cc3c(N4CCN(c5ncccn5)CC4)ncnc3s2)cc1` to `Oc1ccc(N2CCN(c3ncnc4sc(-c5ccccc5)cc34)CC2)cc1`, the inhibition rises from -0.33% to 69.8%.

Going from `O=C(NCCN1CCOCC1)N1CCOCC1` to `Cc1ccc(-c2nnc(N3CCN(C(=O)CN4CCOCC4)CC3)c3ccccc23)cc1`, the inhibition rises from -3.24% to 0.29%.

Going from `COc1ccc(Cl)cc1NC(=O)c1ccccc1C` to `O=C(CN(Cc1ccco1)C(=O)c1ccccc1)Nc1ccc(Cl)c(Cl)c1`, the inhibition falls from 4.11% to 0.53%.

Going from `Cc1cc(C)c2nc(SC(C)C#N)cc(C)c2c1` (stereo not drawn) to `CCOC(=O)c1sc(N2N=C(C)C(N=Nc3cccc(C)c3)C2=O)nc1C` (stereo not drawn), the inhibition rises from 9.89% to 57.3%.

Compared with `O=C(Nc1cccc([N+](=O)[O-])c1)C12CC3CC(C1)CC(n1cnc([N+](=O)[O-])n1)(C3)C2`, `O=C(Nc1ccccc1)C12CC3CC(C1)CC(n1cnc([N+](=O)[O-])n1)(C3)C2` is lower in inhibition: 3.76% for the first, 3.45% for the second.

Going from `O=C1c2ccsc2SCCN1Cc1ccccc1Cl` to `NCCOc1cnn(-c2ccccc2Cl)c(=O)c1Cl`, the inhibition falls from 8.66% to 0.22%.

Going from `COCCNC(=O)/C(C#N)=C\c1ccc(CNC(=O)C(=O)Nc2ccc(C)c(C)c2)o1` to `CC(C)CNC(=O)NC(=O)COC(=O)c1cccc(NS(=O)(=O)c2ccc(F)c(F)c2)c1`, the inhibition rises from -19% to 27.8%.

Compared with `CCC(=O)N1CCc2cc(S(=O)(=O)CCC(=O)NCc3ccco3)ccc21`, `O=C(c1ccc2ccccc2c1)C1CCCN(C(=O)CCn2cnnn2)C1` (stereo not drawn) is higher in inhibition: -7.3% for the first, 3.36% for the second.

Compared with `Cn1ccnc1C(O)c1ccccc1` (stereo not drawn), `COc1ccc(C(O)c2nccn2C)cc1` (stereo not drawn) is lower in inhibition: 6.73% for the first, 4.48% for the second.

First: O=C(NN1C(=O)C2C(C1=O)C1C=CC2C12CC2)c1ccc(Cl)cc1 (stereo not drawn)
Second: O=C1[C@@H]2[C@H](C(=O)N1Cc1cccnc1)[C@H]1C=C[C@@H]2C1
The inhibition of the first is higher: 7.63% for the first, 4% for the second.

Compared with `Cc1ccc(NS(=O)(=O)c2cccc([N+](=O)[O-])c2)nc1`, `O=C(CNS(=O)(=O)c1cccc(Cl)c1)Nc1ccc(-c2nc3ccccc3s2)cc1` is lower in inhibition: 2.81% for the first, 1.91% for the second.

Compared with `CC1(C)Cc2c(C#N)c(N3CCN(C(=O)c4ccco4)CC3)nc(Cc3ccccc3)c2CO1`, `CCc1nc(N2CCN(C(=O)c3ccccc3)CC2)c(C#N)c2c1COC(C)(C)C2` is higher in inhibition: -5.53% for the first, -3.57% for the second.

Compared with `CC(C)C(=O)N1CCN(c2nc(-c3ccccc3)c3c(c2C#N)CCCC3)CC1`, `CCC(=O)N1CCN(c2nc(-c3ccccc3)c3c(c2C#N)CCCC3)CC1` is lower in inhibition: 7.25% for the first, 6.35% for the second.

Going from `O=C(c1ccco1)N1CCN(c2nnc(-c3ccccc3)c3ccccc23)CC1` to `CC(C)C[C@H](NC(=O)c1nc[nH]c1C(=O)NCc1ccccc1)C(=O)OCc1ccccc1`, the inhibition falls from 1.18% to -9.88%.

Compared with `O=C(/C=C/c1ccc(Br)cc1)NCc1cccs1`, `O=C(O)c1sccc1SCc1ccc(Cl)c(Cl)c1` is lower in inhibition: 8.29% for the first, -2.78% for the second.

Compared with `Cc1cc(C)cc(N2C(=O)CSC2c2cccs2)c1` (stereo not drawn), `COc1ccc(NC(=O)N2CCCC(c3nc(-c4ccc(C(C)C)cc4)no3)C2)cc1` (stereo not drawn) is higher in inhibition: -1.33% for the first, 10.7% for the second.

Compared with `COc1ccc(NC(=O)NCCCN2CCC(Cc3ccccc3)CC2)cc1`, `O=C(Nc1ccc(Cl)cc1)NC1CCCCC1` is higher in inhibition: -4.94% for the first, -3.67% for the second.

Compared with `C#C[C@]1(O)CCC2C3CCC4=Cc5oncc5CC4(C)C3CCC21C` (stereo partly drawn), `Cc1ccc(NC(=O)C2CCN(C(=O)NC3CCCCC3)CC2)cc1Cl` is higher in inhibition: 3.82% for the first, 7.5% for the second.

Compared with `Cn1c(-c2ccc3c(c2)OCO3)cnc1NCc1ccc(Cl)cc1`, `O=C(Nc1ccc(F)c(F)c1)NC1CCCCC1` is lower in inhibition: -3.22% for the first, -11.3% for the second.

First: O=S(=O)(c1ccc(-n2cnnn2)cc1)N1CCC(N2CCCCC2)CC1
Second: Cc1noc(C)c1S(=O)(=O)N1CCCCC1
The inhibition of the first is higher: 0.43% for the first, -4.38% for the second.

Going from `Cc1cc(C)n2c(=S)[nH]nc2n1` to `CCCC(=O)NC(C)c1nc2ccccc2n1CC` (stereo not drawn), the inhibition rises from -1.62% to 1.48%.

Compared with `CC(C)c1ccc(NC(=S)NC2CCCCCC2)cc1`, `CCC(C)(C)C(=O)Nc1ccc(OC)cc1[N+](=O)[O-]` is higher in inhibition: -13.8% for the first, -0.65% for the second.
